# Experimental data published in PubChem BioAssay (NCATS).
# Where “and” joins values, the source holds several entries; their conditions need not be identical. Equal entries are not always repeated. Inconclusive results are not listed. Entries that show only a call come without a potency. Values without a mark were called inactive. Calls of active or inactive are those of the source. Unless noted, calls follow the shape of the dose curve; as a rule, active = well fitted curve in the direction sought with a large enough effect in the repeat runs; inconclusive = weak or mixed curves; inactive = no such curve, though single readings can be large; an effect the other way counts as inactive or inconclusive.
# Assays:
# [1] = A High-Content qHTS Against Drug Library for the Identification of Small Molecules that Inhibit DYT1 Early Onset Primary Dystonia-Associated Cell Pathology (AID 1645839; calls by dose curve)
# How it was run: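 High-content imaging quantified EGFP-TorsinA mislocalization in HEK293-derived cells inducibly expressing DYT1 mutant torsinA, after 48 h exposure to compound given together with tetracycline induction. Cell count served as a toxicity channel alongside %pathology.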
# [2] = biological target: Cytochrome P450 2D6 (Homo sapiens) (UniProt P10635); assay: Cytochrome P450 family 2 subfamily D member 6 (CYP2D6) small molecule antagonists: luciferase biochemical (cell-free) qHTS assay (AID 1645840); also: nearly all actives have a fitted effect of over 55% in size; also: potency is read from the fitted curve at half-maximal effect
# Cytochrome P450 2D6 (Homo sapiens), sequence (P10635 whole entry, looked up): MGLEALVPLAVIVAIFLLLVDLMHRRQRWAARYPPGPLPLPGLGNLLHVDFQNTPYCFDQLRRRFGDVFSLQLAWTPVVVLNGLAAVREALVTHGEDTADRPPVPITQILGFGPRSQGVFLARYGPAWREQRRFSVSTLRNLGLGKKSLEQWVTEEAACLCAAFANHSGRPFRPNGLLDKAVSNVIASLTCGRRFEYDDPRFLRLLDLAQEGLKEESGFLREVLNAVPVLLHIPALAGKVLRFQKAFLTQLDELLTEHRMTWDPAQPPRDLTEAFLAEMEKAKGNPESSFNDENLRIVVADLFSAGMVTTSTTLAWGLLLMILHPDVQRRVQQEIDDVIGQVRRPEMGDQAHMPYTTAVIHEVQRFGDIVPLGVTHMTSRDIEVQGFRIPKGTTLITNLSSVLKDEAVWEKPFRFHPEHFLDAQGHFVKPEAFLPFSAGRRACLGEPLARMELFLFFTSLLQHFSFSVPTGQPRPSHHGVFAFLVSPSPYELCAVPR
# How it was run: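 P450-Glo CYP2D6 system: proluciferin substrate converted by enzyme to luciferin, read by luminescence proportional to activity. Enzyme-substrate mix with compound 10 min at room temperature, then NADPH regeneration 1 h before detection reagent.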
# [3] = biological target: Cytochrome P450 2C9 (Homo sapiens) (UniProt P11712); assay: Cytochrome P450 family 2 subfamily C member 9 (CYP2C9) small molecule antagonists: luciferase biochemical (cell-free) qHTS assay (AID 1645842); also: nearly all actives have a fitted effect of over 55% in size; also: potency is read from the fitted curve at half-maximal effect
# Cytochrome P450 2C9 (Homo sapiens), sequence (P11712 whole entry, looked up): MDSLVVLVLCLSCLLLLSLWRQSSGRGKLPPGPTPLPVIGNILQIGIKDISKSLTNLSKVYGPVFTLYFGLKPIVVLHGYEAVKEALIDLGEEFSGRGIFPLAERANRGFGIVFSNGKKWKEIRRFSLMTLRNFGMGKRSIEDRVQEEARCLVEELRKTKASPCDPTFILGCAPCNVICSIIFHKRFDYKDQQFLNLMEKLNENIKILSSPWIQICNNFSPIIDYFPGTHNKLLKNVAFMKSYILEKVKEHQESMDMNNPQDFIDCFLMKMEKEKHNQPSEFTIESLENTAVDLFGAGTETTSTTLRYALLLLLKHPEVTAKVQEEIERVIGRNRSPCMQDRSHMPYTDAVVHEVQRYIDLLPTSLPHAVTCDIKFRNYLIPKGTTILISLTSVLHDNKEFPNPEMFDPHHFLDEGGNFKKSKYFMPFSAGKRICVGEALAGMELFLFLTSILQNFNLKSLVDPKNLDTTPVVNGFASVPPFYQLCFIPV
# How it was run: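 P450-Glo CYP2C9 system: proluciferin substrate with enzyme in mix containing 0.4% BSA, 10 min at room temperature, then NADPH regeneration solution added and incubated 1 h at 37C. Detection reagent stopped reaction; luminescence read after 20 min as RLU.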
# [4] = Primary qHTS for inhibitors of nuclear receptor binding SET domain protein 2 (NSD2) in an isogenic RCH-ACV NSD2 p.E1099K mutant (9B) (AID 1645876; active = well fitted curve in the direction sought with a large enough effect; an effect the other way counts as inactive or inconclusive; also: nearly all actives have a fitted effect of over 70% in size; also: potency is read from the fitted curve at half-maximal effect)
# [5] = Primary qHTS for inhibitors of nuclear receptor binding SET domain protein 2 (NSD2) in an RCH-ACV wild type WT cells (2C) (AID 1645877; active = well fitted curve in the direction sought with a large enough effect; an effect the other way counts as inactive or inconclusive; also: nearly all actives have a fitted effect of over 70% in size; also: potency is read from the fitted curve at half-maximal effect)
# [6] = biological target: Rap guanine nucleotide exchange factor 3 (Homo sapiens) (UniProt O95398); assay: Confirmatory qHTS for agonist of cAMP-regulated guanine nucleotide exchange factor 3 (EPAC1) (AID 1645881; active = well fitted curve in the direction sought with a large enough effect; an effect the other way counts as inactive or inconclusive;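 also: EPAC1 catalysed release of BODIPY-GDP from Rap1B seen as fluorescence loss; nearly all actives have a fitted effect of over 75% in size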)
# Rap guanine nucleotide exchange factor 3 (Homo sapiens), sequence (O95398 whole entry, looked up): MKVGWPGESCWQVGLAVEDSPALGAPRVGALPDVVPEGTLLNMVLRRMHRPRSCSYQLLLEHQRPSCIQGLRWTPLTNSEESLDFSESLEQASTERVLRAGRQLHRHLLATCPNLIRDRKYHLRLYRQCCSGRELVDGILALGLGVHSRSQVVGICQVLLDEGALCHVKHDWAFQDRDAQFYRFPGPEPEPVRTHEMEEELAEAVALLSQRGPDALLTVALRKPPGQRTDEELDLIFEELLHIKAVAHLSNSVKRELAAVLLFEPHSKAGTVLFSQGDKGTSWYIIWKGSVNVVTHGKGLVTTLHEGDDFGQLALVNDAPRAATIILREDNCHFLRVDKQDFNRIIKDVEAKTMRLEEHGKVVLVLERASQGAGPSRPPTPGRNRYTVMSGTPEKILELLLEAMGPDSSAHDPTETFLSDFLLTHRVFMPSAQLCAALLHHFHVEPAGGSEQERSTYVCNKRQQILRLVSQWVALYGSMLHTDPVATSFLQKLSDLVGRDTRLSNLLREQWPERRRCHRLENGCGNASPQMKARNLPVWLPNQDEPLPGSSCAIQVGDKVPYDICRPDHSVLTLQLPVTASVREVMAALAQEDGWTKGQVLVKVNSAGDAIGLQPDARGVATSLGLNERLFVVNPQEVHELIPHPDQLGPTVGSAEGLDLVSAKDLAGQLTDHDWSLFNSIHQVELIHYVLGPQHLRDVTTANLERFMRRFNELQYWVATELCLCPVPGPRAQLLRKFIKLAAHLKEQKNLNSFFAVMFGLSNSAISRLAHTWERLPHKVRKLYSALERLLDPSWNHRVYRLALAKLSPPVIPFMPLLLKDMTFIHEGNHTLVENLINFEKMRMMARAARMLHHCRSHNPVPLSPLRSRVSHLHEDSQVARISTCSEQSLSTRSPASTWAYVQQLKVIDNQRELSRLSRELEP
# [7] = biological target: Rap guanine nucleotide exchange factor 4 (Homo sapiens) (UniProt Q8WZA2); assay: Confirmatory qHTS for antagonist of cAMP-regulated guanine nucleotide exchange factor 4 (EPAC2) (AID 1645885; active = well fitted curve in the direction sought with a large enough effect; an effect the other way counts as inactive or inconclusive; also: potency is read from the fitted curve at half-maximal effect; nearly all actives have a fitted effect of over 25% in size)
# Rap guanine nucleotide exchange factor 4 (Homo sapiens), sequence (Q8WZA2 whole entry, looked up): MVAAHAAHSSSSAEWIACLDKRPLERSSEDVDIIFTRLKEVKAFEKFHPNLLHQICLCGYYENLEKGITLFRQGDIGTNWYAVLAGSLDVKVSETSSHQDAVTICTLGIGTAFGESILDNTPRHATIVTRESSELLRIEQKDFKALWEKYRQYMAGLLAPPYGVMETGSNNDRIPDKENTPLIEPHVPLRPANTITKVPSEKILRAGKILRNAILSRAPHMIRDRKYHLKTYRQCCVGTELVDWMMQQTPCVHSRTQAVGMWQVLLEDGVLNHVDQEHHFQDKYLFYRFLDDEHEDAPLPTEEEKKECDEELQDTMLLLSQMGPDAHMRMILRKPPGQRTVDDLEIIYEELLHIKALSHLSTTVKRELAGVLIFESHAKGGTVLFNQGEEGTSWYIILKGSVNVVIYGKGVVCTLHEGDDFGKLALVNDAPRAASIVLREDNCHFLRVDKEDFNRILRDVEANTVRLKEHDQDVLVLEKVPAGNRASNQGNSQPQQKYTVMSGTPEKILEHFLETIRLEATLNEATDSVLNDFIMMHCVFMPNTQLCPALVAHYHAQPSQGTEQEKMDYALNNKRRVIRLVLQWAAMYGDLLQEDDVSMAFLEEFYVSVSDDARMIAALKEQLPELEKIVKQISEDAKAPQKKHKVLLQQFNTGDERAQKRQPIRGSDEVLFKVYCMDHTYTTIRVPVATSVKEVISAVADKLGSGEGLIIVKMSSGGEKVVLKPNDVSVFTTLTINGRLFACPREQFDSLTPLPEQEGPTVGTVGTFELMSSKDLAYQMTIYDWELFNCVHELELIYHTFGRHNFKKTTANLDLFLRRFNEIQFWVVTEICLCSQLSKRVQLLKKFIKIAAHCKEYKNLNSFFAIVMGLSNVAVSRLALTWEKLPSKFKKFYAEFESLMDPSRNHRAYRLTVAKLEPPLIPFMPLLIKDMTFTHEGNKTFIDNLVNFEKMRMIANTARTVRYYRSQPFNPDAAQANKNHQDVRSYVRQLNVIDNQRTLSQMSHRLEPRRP
# [8] = NCATS anti-infectives library activity on HEK293 viability as a counter-qHTS vs the C. elegans viability qHTS (AID 1745854; active = well fitted curve in the direction sought with a large enough effect; an effect the other way counts as inactive or inconclusive;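 also: HEK293 cells exposed to compounds for 24 hr before the viability read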)
# How it was run: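 Counter-screen for cytotoxicity: HEK293, 24 hr, 37C, compounds up to 41.7 uM final (a dilution series, 1:5). Readout CellTiter-Glo luminescence, 10 min RT. Digitonin control, […] uM final.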
# [9] = NCATS anti-infectives library activity on the primary C. elegans qHTS viability assay (AID 1745855; calls by dose curve); details: C. elegans worm area imaging, day 7; at 41.8 µM (top of the series) unless noted
# How it was run: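 GFP read-out by 488 nm laser cytometry at day 0, 3 and 7, gated on object perimeter, area and peak intensity, scored viability of PE254-GFP-FLuc worms exposed to compound in S medium with bacterial capsules at 21 °C.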
# [10] = biological target: Rap guanine nucleotide exchange factor 4 (Homo sapiens) (UniProt Q8WZA2); assay: Confirmatory qHTS for agonist of cAMP-regulated guanine nucleotide exchange factor 4 (EPAC2) (AID 1645884; active = well fitted curve in the direction sought with a large enough effect; an effect the other way counts as inactive or inconclusive;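 also: nucleotide exchange releases bodipy-GDP from Rap1 and this lowers its fluorescence; nearly all actives have a fitted effect of over 65% in size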)
smiles,measurement,setting,value
Nc1ccc(C(=O)NCC(=O)O)cc1,Potency,[1],inactive
same,Potency,[2],inactive
same,Potency,[3],inactive
same,Potency,[4],inactive
same,Potency,[5],inactive
O=C(O)CCNC(=O)c1ccccc1,Potency,[1],inactive
same,Potency,[2],inactive
same,Potency,[3],inactive
same,Potency,[4],inactive
same,Potency,[5],inactive
CCN1CCN(C(=O)N[C@@H](C(=O)N[C@@H]2C(=O)N3C(C(=O)O)=C(CSc4nnnn4C)CS[C@H]23)c2ccc(O)cc2)C(=O)C1=O,Potency,[1],inactive
same,Potency,[2],inactive
same,Potency,[3],inactive
same,Potency,[4],inactive
O=[N+]([O-])c1ccc(/C=N\O)o1,Potency,[1],inactive
same,Potency,[2],13.8 µM (active)
same,Potency,[3],inactive
same,Potency,[5],inactive
CCN(CC)CCNC(=O)COc1ccc(OC)cc1,Potency,[1],inactive
same,Potency,[2],13.8 µM (active)
same,Potency,[3],inactive
same,Potency,[4],inactive
same,Potency,[5],inactive
Oc1ccc(Cl)cc1Cc1cc(Cl)ccc1O,Potency,[2],27.5 µM (active)
same,Potency,[3],7.76 µM (active)
same,outcome,[6],inactive
same,Potency,[7],35 µM (active)
O=C(NCCc1c[nH]c2ccccc12)c1cccnc1,Potency,[1],inactive
same,Potency,[4],inactive
same,Potency,[5],inactive
O=c1[nH]c(=O)n([C@H]2C[C@H](O)[C@@H](CO)O2)cc1F,Potency,[2],inactive
same,Potency,[3],inactive
same,Potency,[4],13.3 nM (active) and 29.5 nM (active)
CCCCCCCCCCCCOCCOCCOCCOCCOCCOCCOCCOCCOCCO,Potency,[2],12.3 µM (active)
same,Potency,[3],21.9 µM (active)
Cc1ccc(O)c([C@H](CCN(C(C)C)C(C)C)c2ccccc2)c1,Potency,[2],2.45 µM (active) and 2.13 µM (active)
same,Potency,[3],inactive
same,Potency,[4],21.1 µM (active)
CCCCC(CC)COC(=O)c1ccc(N(C)C)cc1 (configuration not stated),Potency,[1],inactive
same,Potency,[3],13.8 µM (active) and 13.5 µM (active)
same,Potency,[4],inactive
same,Potency,[5],inactive
OC[C@H]1O[C@@H](Oc2ccc(O)cc2)[C@H](O)[C@@H](O)[C@@H]1O,Potency,[1],inactive
same,Potency,[2],inactive
same,Potency,[3],inactive
same,outcome,[8],inactive
same,outcome,[9],inactive [at 83.3 µM]
CO[C@H]1C=CO[C@@]2(C)Oc3c(C)c(O)c4c(O)c(c(/C=N/N5CCN(C)CC5)c(O)c4c3C2=O)NC(=O)/C(C)=C\C=C[C@H](C)[C@H](O)[C@@H](C)[C@@H](O)[C@@H](C)[C@H](OC(C)=O)[C@@H]1C,Potency,[2],inactive
same,outcome,[6],inactive
same,outcome,[10],inactive
same,Potency,[7],44.1 µM (active)
O=C(NC1CCN(CCc2c[nH]c3ccccc23)CC1)c1ccccc1,Potency,[2],1.23 µM (active)
same,Potency,[3],inactive
CCCCc1cc2ccccc2c(OCCN(C)C)n1,Potency,[2],2.19 µM (active)
same,Potency,[3],inactive
same,Potency,[5],18.8 µM (active)
CCCCCCCCCCCCSCCOCCO,Potency,[1],inactive
same,Potency,[3],12.3 µM (active)
same,Potency,[4],inactive
CC[C@H](c1ccc(O)cc1)[C@@H](CC)c1ccc(O)cc1,Potency,[4],11.9 µM (active)
same,Potency,[5],8.41 µM (active)
O=C(O)P(=O)(O)O,Potency,[1],inactive
same,Potency,[2],inactive
same,Potency,[3],inactive
same,outcome,[8],inactive
C/C=C/C=N/NC(=O)c1ccncc1,Potency,[1],inactive
same,Potency,[4],inactive
CCc1nn(CCCN2CCN(c3cccc(Cl)c3)CC2)c(=O)n1CCOc1ccccc1,Potency,[2],0.977 µM (active)
same,Potency,[3],inactive
CC(O)Cn1cnc2c1c(=O)n(C)c(=O)n2C (configuration not stated),Potency,[1],inactive
same,Potency,[4],inactive
same,Potency,[5],inactive
